High-throughput results deposited in PubChem by National Center for Advancing Translational Sciences (NCATS).
Rows were chosen to be rich in hits. Some 7.3% of all compounds tested hit in one or more screens of this group.
FLuc counter – counter-screen for miR-21 project: firefly luciferase inhibitors or activators; actives 6.9% (n = 360,000); Potency, µM (titrated, usually from 57.5 µM), without a hit: top-dose activity change, negative = inhibition, usual class: inhibitors; P08659; purified FLuc, Km substrates, luminescence inhibition;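 also: plate controls were vehicle for no effect and reference inhibitor for full effect; nearly all actives have a fitted effect of over 55% in size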
Target sequence (P08659 whole entry, looked up): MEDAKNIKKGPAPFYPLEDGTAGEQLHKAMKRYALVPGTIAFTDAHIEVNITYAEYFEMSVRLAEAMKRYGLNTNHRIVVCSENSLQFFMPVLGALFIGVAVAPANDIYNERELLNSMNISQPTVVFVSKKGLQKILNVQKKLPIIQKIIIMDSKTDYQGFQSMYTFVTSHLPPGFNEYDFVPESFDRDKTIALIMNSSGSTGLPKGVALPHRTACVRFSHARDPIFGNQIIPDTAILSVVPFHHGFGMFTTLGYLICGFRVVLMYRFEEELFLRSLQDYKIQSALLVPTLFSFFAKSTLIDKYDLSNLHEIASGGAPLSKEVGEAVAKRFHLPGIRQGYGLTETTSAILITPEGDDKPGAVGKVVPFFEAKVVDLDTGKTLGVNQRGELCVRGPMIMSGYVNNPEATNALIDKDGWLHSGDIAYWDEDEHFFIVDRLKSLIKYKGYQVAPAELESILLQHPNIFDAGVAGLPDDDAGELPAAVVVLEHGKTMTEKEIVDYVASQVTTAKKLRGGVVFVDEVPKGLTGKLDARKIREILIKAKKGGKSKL
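Purified P. pyralis luciferase (10nM final) with 10uM D-luciferin and 10uM ATP (Km levels) in 50mM Tris acetate pH 7.5, 10mM Mg acetate, 0.01% Tween-20, 0.05% BSA; qHTS 6-point titration, ~60 µM downward; luminescence read.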
KinaseGlo FLuc – Kinase-Glo luciferase inhibition (counter-screen); actives 0.28% (n = 200,000); Q27757; Kinase-Glo luciferase, ATP luminescence, 8 min; Potency, µM (doses to about 38.3 µM), for inactives: top-dose activity change, negative = inhibition, hits mostly inhibitors; also: % is scaled to controls: 0 for no effect and ±100 for the full control effect; nearly all actives have a fitted effect of over 60% in size
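Substrate mix (final 50 mM imidazole pH 7.2, 50 mM KCl, 7 mM MgCl2, 10 uM ATP, 0.01% Tween 20, 0.05% BSA) plus pin-tool compound, then Kinase-Glo detection mix; 8 min ambient, luminescence read.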
SMN2 splice up – enhancers of SMN2 splice variant expression | HEK293 SMN2-luciferase splicing reporter, luminescence, 30-36 h | Potency, µM (highest dose often 46.1 µM), for the others: at the top dose activity change, positive = activation, actives largely listed as activators | actives 2.8% (n = 210,000); also: % of control where 0% means no effect; nearly all actives have a fitted effect of over 55% in size
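HEK293 cells carry an SMN2 minigene-luciferase reporter in which exon 7 inclusion puts luciferase in frame. Cells were seeded at 2000 cells/well, attached for 10-12 hours, then exposed to compounds for 30-36 hours at 37C before ONE-Glo luminescence.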
ELG1 genotox – inducers of genotoxicity in HEK293T ELG1-luciferase cells | HEK293T ELG1-luciferase reporter, luminescence, 16 h | Potency, µM (top dose mostly 46 µM), without a hit: at the highest dose activity change, positive = activation, actives largely listed as activators | actives 1.3% (n = 330,000) | AID 504466; also: % of control where 0% means no effect; nearly all actives have a fitted effect of over 60% in size
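Genotoxicity was scored as increased ELG1-luciferase reporter signal, measured by ONE-Glo luminescence (30 min, room temperature). Compound or vehicle exposure of the HEK293T reporter cells lasted 16 hr at 37°C.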
NPC1 prom act – activates the NPC1 promoter | Potency, µM (series often up to 9.22 µM), for inactives: at the top dose activation, usual class: activators | actives 2.4% (n = 320,000) | Huh7 NPC1 promoter luciferase reporter, 24 h; also: % of control where 0% means no effect; nearly all actives have a fitted effect of over 60% in size
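Stable NPC1-promoter luciferase Huh7 line; cpd (DMSO) 24 h, 37 °C, 5% CO2; Amplite luciferase reagent 10 min RT; luminescence readout. qHTS format.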
Rab9 promoter act – Rab9 promoter activation; Huh7 Rab9 promoter-luciferase reporter, luminescence, 24 h; Potency, µM (highest dose often 9.22 µM), without a hit: top-dose activation, negative = inhibition, hits mostly activators; actives 2.8% (n = 320,000); also: % of control where 0% means no effect; nearly all actives have a fitted effect of over 60% in size
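Measured in stably transfected Huh7 cells bearing a Rab9 promoter–luciferase construct: 24 h compound treatment at 37 °C, followed by luminescence detection.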
An asterisk follows results filed as active; ? = inconclusive; . = no result given; [ ] = dose if it differs, or a comment. Calls follow the shape of the dose curve; as a rule, active = well fitted curve in the direction sought with a large enough effect; inconclusive = small, poorly fitted or top-dose-only effect, or another doubt; inactive = no such curve, though single readings can be large; an effect the other way counts as inactive or inconclusive. Potency is read from the fitted curve at half-maximal effect.

SMILES	FLuc counter	KinaseGlo FLuc	SMN2 splice up	ELG1 genotox	NPC1 prom act	Rab9 promoter act
CC1Oc2ccccc2C(=O)N(CC(=O)c2ccc3c(c2)OCCO3)C1=O (stereo not drawn)	4.8µM*	.	.	12%	24%	28%
O=C(CCN1CCCCC1)c1csc2ccccc12	.	0%[7.66 µM]	4%[9.22 µM]	.	.	.
COc1cccc(Cn2c(C)c(CNCc3ccccc3Cl)c(C(=O)O)c2C)c1	5%	.	2%	.	.	.
CCOc1ccc(NC(=O)Nc2ccc3nccnc3c2)cc1	19µM*	2%	-22%	-12%	0%	5%
COCCNC(=O)c1ccc2c3n(nc2c1)-c1ccccc1CO3	3.8µM*	.	.	?	1.1µM*	1µM*
Fc1ccc(-c2nc3ccccc3[nH]2)cc1	12µM*	?	10µM*	?	2.5µM*	2.5µM*
O=C(c1cc(-c2ccccc2)nc2ccccc12)N1N=C(C(F)F)CC1(O)C(F)F (stereo not drawn)	0%	-6%	-1%	0%	24%	-9%
CCC(Sc1nc2c(sc3ccccc32)c(=O)n1CCCC(=O)NC1CCCC1)C(=O)Nc1cccc(OC)c1 (stereo not drawn)	1%	.	25%	.	.	.
Cc1ccc(CNc2nc3ccccc3s2)s1	0.34µM*	-3%	1.3µM*	?	0.35µM*	0.35µM*
CC1Cc2ccccc2N1C(=O)CSc1ncc(-c2ccc(F)cc2)n1C (stereo not drawn)	1.9µM*	-2%	13µM*	?	3.5µM*	1.1µM*
COc1ccc(-c2nc3ccccc3o2)cc1NC(=O)c1cccc2c(Cl)cccc12	-3%	.	1%	.	.	.
COc1ccc(C(=O)/C=C2\NCC3c4ccccc4CCN3C2=O)cc1 (stereo not drawn)	6µM*	1%	9%	0%	23%	?
CC(C)CC(=O)Nc1cccc(C(=O)Nc2ccccc2C(=O)O)c1	15µM*	-1%	14%	-1%	-2%	-3%
CCC(=O)Nc1ccc2c(c1)ncn2CCc1ccccc1	-11%	.	.	10%	3%	-4%[1.84 µM]
COc1ccc(CNC(=O)Cn2ccc3cc(S(=O)(=O)N4CCCCC4)ccc32)cc1OC	3%	.	.	.	.	.
C=C1c2ccccc2NC(=O)N1c1ccc(OC)cc1	3%	-9%	.	9%	-5%	0%
CCCc1cc2c(=O)c(-c3nc4ccccc4s3)c(COCC(=O)O)oc2cc1O	9.5µM*	-2%	51%	6%	2%	?
CC(NC(=O)c1cc(-c2ccc3c(c2)OCO3)nc2ccccc12)C(C)(C)C (stereo not drawn)	-14%	-1%	6%	0%	0%	-3%
O=C(C[n+]1cn(C(F)F)c2ccccc21)c1ccc(OC(F)F)cc1	?	-2%	?	16µM*	?	?
C(=N\n1cnnc1)/c1ccc2ncccc2c1	3%	-2%	-7%	0%	-6%	4%
CC(C)Cn1nnnc1S(=O)(=O)Cc1ccccc1	.	1%	-4%	.	.	.
O=C(NC1=NCCS1)c1cc(-c2ccc(-c3ccccc3)cc2)nc2ccccc12	0.85µM*	-4%	-7%[1.84 µM]	13%	4µM*	1.8µM*
O=C(NCc1ccc(F)cc1)c1cnc(N2CCCCC2)c2ccccc12	-6%	.	.	.	.	.
Cc1cc(-c2ccccc2)n2ncc(-c3ccccc3)c2n1	0.19µM*	1%	-52%	0.21µM*	2.8µM*	0.5µM*
Oc1ccc(-c2nc3ccccc3s2)c(O)c1	6µM*	.	.	?	2.8µM*	4µM*
SMILES	FLuc counter	KinaseGlo FLuc	SMN2 splice up	ELG1 genotox	NPC1 prom act	Rab9 promoter act
CCC(C)c1ccc(NC(=O)c2cccnc2)cc1 (stereo not drawn)	12µM*	-1%	13µM*	?	2.8µM*	2.5µM*
Cc1cc(C)nc(SCc2cn3c(C)cccc3n2)n1	-19%	.	.	0%	1%	-2%
c1ccc2c(c1)CCC[C@H]2Nc1nc2ccccc2[nH]1	.	.	.	.	-7%[46.1 µM]	-24%[46.1 µM]
COC(=O)c1ccc(NC(=O)C(=O)N2CCCC2)cc1	21µM*	-10%	?	?	2.8µM*	?
CN(Cc1ccsc1)C(=O)CCc1nnc(Cc2c[nH]c3ccccc23)o1	-13%	2%	.	3%	-2%	-2%
Cc1cc(C(=O)N/N=C/c2ccc[nH]2)no1	-19%	-3%	15%	1%	2%	11%
CCOC(=O)c1cccc(NC(=O)CCn2c(-c3ccc(F)cc3)cc(C(=O)OCC)c2C)c1	-6%	.	.	.	.	.
Cc1cccc(OCc2nnc(SCC(=O)Nc3ccc(C)cc3C)o2)c1	-14%	.	-6%	.	.	.
CN(C)c1ccc(/C=N/NC(=O)c2ccnn2C)cc1	5.4µM*	1.8µM*	.	?	2.5µM*	0.5µM*
CC(=O)c1cccc(-n2c(=O)c3c4c(sc3n(Cc3ccccc3Cl)c2=O)CN(C(C)=O)CC4)c1	-1%	.	-5%	.	.	.
Cc1cc(NC(=O)Nc2nnc(N3CCCCC3)s2)ccc1Br	2%	.	.	.	.	.
O=C(O)CNc1ccc(C(=O)O)cc1	.	-2%[7.66 µM]	-8%[9.22 µM]	.	.	.
CN1CCC[C@H](C(=O)OCC(=O)[C@]2(O)CC[C@@H]3[C@H]4CCC5=CC(=O)CC[C@@]5(C)[C@H]4[C@@H](O)C[C@]32C)C1	.	-1%[7.66 µM]	0%[9.22 µM]	.	.	.
O=C(Cc1csc(NC(=O)Nc2ccc(Cl)cc2)n1)NC1CCCC1	4.8µM*	.	.	0%	17%	-3%
N#C/C(=C\N1CCOCC1)c1ccccc1	-1%	-4%	-20%	-2%	-3%	0%
O=C1C2C3C=CC(CC3)C2C(=O)N1c1ccc(Cl)cc1Cl (stereo not drawn)	15µM*	.	.	-4%	4%	3%
CCCCNC(=O)c1cc(-c2ccc(OC)cc2)on1	8.5µM*	-4%	14µM*	8.2µM*	4µM*	3.2µM*
O=C(c1ccc2nc(Cc3cccc(Cl)c3)oc2c1)N1CCOCC1	17µM*	.	.	?	?	?
Cc1cc(OC(C)C(=O)N(Cc2ccc(N(C)C)cc2)Cc2ccco2)ccc1Cl (stereo not drawn)	?	.	-24%	.	.	.
N#CC1=C2SCN(c3ccccc3)CN2C(=O)CC1c1c(Cl)cccc1Cl (stereo not drawn)	11µM*	0%	10%	0%	-1%	0%
COc1ccc(C(=O)Nc2ccccc2C(=O)OCc2cc(=O)n3nc(C4CC4)sc3n2)cc1	-8%	.	.	.	.	.
O=C(CC(Nc1ccc(Cl)cc1)C(=O)O)c1ccccc1 (stereo not drawn)	1.7µM*	-19%	18µM*	16µM*	2.8µM*	2.2µM*
NC(=O)C1CCN(c2nc(-c3ccc4c(c3)OCO4)cs2)CC1	19µM*	.	.	.	.	.
COCCn1c(C)cc(C(=O)CN2CCCCC2)c1C	2%	0%	11%	6%	2%	-3%
N#Cc1ccc(C(=O)Nc2nc3ccccc3[nH]2)cc1	2.4µM*	.	.	?	1.8µM*	1.8µM*
O=C(Cn1nnc(-c2ccccc2)n1)c1ccccc1	?	1%	-14%	10%	11%	11%
COc1ccc(-c2cn3nc(SCC(=O)NC4CCCCC4)ccc3n2)cc1	0.34µM*	.	.	?	0.56µM*	0.71µM*
CN(C)S(=O)(=O)c1ccc2c(c1)c(=O)c(C(=O)N1CCN(c3cccc(Cl)c3)CC1)cn2C	4%	.	8%	.	.	.
